Experimental data from PubChem BioAssay.
The source made the active and inactive calls.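 The calls were made as follows, unless noted: active = inhibition of the reporter signal at or above 50%; inactive = inhibition below 50%.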

How the values were obtained:
[1] = inhibitors of TNFa-induced NFkB p65 translocation, primary screen, imaging, HUVEC, MLSMR starter and 10KST1 sets (AID 438;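 active = inhibition above 20% together with a positive visual image hit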;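 also: compound added about 3h40 before a 20 min TNFalpha stimulation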;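 as to inhibition: signal is the nuclear over cytoplasmic p65 intensity ratio per well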); details: HUVEC TNFa-induced p65 nuclear translocation; cell count: measured here: nuclei count (cytotoxicity indicator), at 2.08 µM; inhibition: at 2 µM, stronger effect = higher value, 0% TNFa-plus-vehicle, 100% no-TNFa wells
[2] = inhibitors of mutant huntingtin aggregation, primary screen, imaging, exon1htt(103Q)mCFP cells, high-content imaging (AID 483;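 active = visual image review flags a hit and inhibition of aggregation exceeds 20%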;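 also: compound exposure lasted 3 days before fixation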;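 as to nuclei count: percent of the per-plate median nuclei count of sample wells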); details: exon1htt(103Q)mCFP cell line, aggregate imaging, at 2 µM; inhibition of aggregation: stronger effect = higher value; nuclei count: measured here: cell count, toxicity
[3] = inhibitors of E-selectin induction by TNFa, primary screen, imaging, HUVEC, immunofluorescence, MLSMR starter and 10KST1 sets (AID 487;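 active = visually confirmed hit in the image check and inhibition above 20%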;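 as to inhibition: signal is fraction of cell area covered by stained E-selectin grains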;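 as to nuclei count: 100% = median nuclei count of all wells on the same plate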); details: HUVEC TNFalpha-induced E-selectin immunofluorescence imaging, at 2 µM; inhibition: stronger effect = higher value; nuclei count: measured here: cell number, toxicity
[4] = biological target: Voltage-gated potassium channel subunit beta-2 (Rattus norvegicus) (UniProt P62483); test: KvBeta enzyme negative modulators, primary screen, biochemical, NADPH fluorescence (AID 622;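 active = fluorescence slope higher than the sample average by over 3 SD, cut at about -0.22 in these data, passing the limit was not always enough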;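 also: slope of raw intensity against log time taken from 70 to 1610 s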); details: recombinant KvBeta, 4-cyanobenzaldehyde reduction, at 10 µM, stronger effect = higher value
[5] = biological target: Voltage-gated potassium channel subunit beta-2 (Rattus norvegicus) (UniProt P62483); test: KvBeta positive modulators, primary screen, biochemical, NADPH fluorescence (AID 623;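 active = NADPH fluorescence slope more negative than the mean of all samples by about 3 SD, 99.7% confidence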;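 also: fluorescence intensity change per second fitted from 20 to 320 s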); details: Recombinant KvBeta, NADPH fluorescence decrease slope, 10 min; at 10 µM; stronger effect = lower value
[6] = biological target: Alpha-2C adrenergic receptor (Homo sapiens) (UniProt P18825); test: modulators of alpha2C/GIRK thallium flux, primary screen, cell-based, HEK293 alpha2C/GIRK1/2 (AID 624;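 active = fluorescence slope after compound addition differing from the mean of all screened samples at 99.7% confidence, in either direction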;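 also: slope of fluorescence ratio to pre-addition baseline per second over 15 to 24 s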); details: thallium flux BTC fluorescence, at 10 µM, actives lie on both sides
[7] = inhibitors of Sendai virus-induced IRF3 signaling, primary screen, TLR/RLR signaling modifier project, cell-based, Sendai virus stimulus, luciferase, 10K MLSCN set (AID 602276;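 active = inhibition at or above 50% at 10 µM; inactive = inhibition below 50%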;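 also: firefly luciferase from ISG56 promoter only with Renilla not read in this screen; 0% = Sendai virus plus DMSO and 100% = medium plus DMSO without virus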); details: HEK293 RL24 IRF3 luciferase reporter, at 10 µM, stronger effect = higher value
[8] = inhibitors of poly I:C-induced TLR3 signaling, primary screen, cell-based, poly I:C stimulus, luciferase, 10K MLSCN set (AID 602277); details: HEK293-TLR3 RL24 IRF3 luciferase reporter, at 10 µM, stronger effect = higher value

Alpha-2C adrenergic receptor (Homo sapiens), sequence (P18825 whole entry, looked up): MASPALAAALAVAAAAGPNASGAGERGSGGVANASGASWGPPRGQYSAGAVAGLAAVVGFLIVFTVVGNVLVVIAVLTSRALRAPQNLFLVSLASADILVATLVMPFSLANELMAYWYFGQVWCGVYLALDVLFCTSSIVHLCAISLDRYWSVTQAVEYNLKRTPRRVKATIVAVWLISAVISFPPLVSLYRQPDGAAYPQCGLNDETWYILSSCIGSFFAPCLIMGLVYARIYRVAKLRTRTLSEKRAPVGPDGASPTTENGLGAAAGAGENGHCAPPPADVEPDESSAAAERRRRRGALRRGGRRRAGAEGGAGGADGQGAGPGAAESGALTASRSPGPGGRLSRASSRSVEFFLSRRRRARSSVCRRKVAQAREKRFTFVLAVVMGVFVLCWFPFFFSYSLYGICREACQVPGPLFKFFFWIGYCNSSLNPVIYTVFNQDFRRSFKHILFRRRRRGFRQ
Voltage-gated potassium channel subunit beta-2 (Rattus norvegicus), sequence (P62483 whole entry, looked up): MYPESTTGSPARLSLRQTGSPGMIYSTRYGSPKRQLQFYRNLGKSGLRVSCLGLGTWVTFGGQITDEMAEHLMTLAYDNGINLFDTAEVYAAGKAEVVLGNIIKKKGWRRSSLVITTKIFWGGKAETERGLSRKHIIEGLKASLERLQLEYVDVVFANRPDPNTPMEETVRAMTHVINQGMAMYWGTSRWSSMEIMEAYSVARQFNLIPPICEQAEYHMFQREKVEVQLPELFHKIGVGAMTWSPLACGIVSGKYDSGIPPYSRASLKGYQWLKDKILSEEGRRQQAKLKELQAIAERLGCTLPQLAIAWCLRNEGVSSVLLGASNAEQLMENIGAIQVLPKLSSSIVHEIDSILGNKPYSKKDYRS

CCOC(=O)c1oc2ccccc2c1NC(=O)c1cccc(OC)c1OC
cell count [1]: 553 | inhibition [1]: -14.1% (inactive) | inhibition of aggregation [2]: -13% (inactive) | nuclei count [2]: 104% | inhibition [3]: 23.6% (inactive) | nuclei count [3]: 82.8% | fluorescence slope [4]: -0.616 (inactive) | NADPH fluorescence slope [5]: -1.9e-05 (inactive) | slope [6]: 0.00654 (inactive) | inhibition [7]: -0.203% (inactive) | inhibition [8]: -6.33% (inactive)

Cc1cccc(N=C2NC(=O)CS2)c1C
cell count [1]: 333 | inhibition [1]: -0.6% (inactive) | inhibition of aggregation [2]: -5.7% (inactive) | nuclei count [2]: 109% | inhibition [3]: 3.7% (inactive) | nuclei count [3]: 93.9% | fluorescence slope [4]: -0.499 (inactive) | NADPH fluorescence slope [5]: -3.3e-05 (inactive) | slope [6]: 0.00501 (inactive) | inhibition [7]: 20.6% (inactive) | inhibition [8]: 22.9% (inactive)

CCOC(=O)N1CCN(C(=O)CSc2nnc(Cc3ccccc3)o2)CC1
cell count [1]: 645 | inhibition [1]: -6.9% (inactive) | inhibition of aggregation [2]: 10.1% (inactive) | nuclei count [2]: 123% | inhibition [3]: -53.8% (inactive) | nuclei count [3]: 102% | fluorescence slope [4]: -0.525 (inactive) | NADPH fluorescence slope [5]: -3.6e-05 (inactive) | slope [6]: 0.00629 (inactive) | inhibition [7]: 2.23% (inactive) | inhibition [8]: 10.9% (inactive)

CCCC(=O)N1CC(=O)Nc2ccc(C)cc2C1c1ccc(F)cc1 (configuration not stated)
cell count [1]: 698 | inhibition [1]: -9.1% (inactive) | inhibition of aggregation [2]: 7.9% (inactive) | nuclei count [2]: 103% | inhibition [3]: -21.3% (inactive) | nuclei count [3]: 111% | fluorescence slope [4]: -0.513 (inactive) | NADPH fluorescence slope [5]: -3e-05 (inactive) | slope [6]: 0.00518 (inactive) | inhibition [7]: 3.95% (inactive) | inhibition [8]: 24.9% (inactive)

O=C(CSc1nnc(-c2ccco2)n1-c1ccccc1)N1CCN(C(=O)c2ccco2)CC1
cell count [1]: 537 | inhibition [1]: -7.8% (inactive) | inhibition of aggregation [2]: 27.8% (active) | nuclei count [2]: 59.4% | inhibition [3]: 0.8% (inactive) | nuclei count [3]: 116% | fluorescence slope [4]: -0.474 (inactive) | NADPH fluorescence slope [5]: -1.7e-05 (inactive) | slope [6]: 0.00672 (inactive) | inhibition [7]: 11.5% (inactive) | inhibition [8]: 31.2% (inactive)

COc1ccccc1NC(=O)N(C1CCCC1)C1CCN(C(C)=O)CC1
cell count [1]: 830 | inhibition [1]: 18.5% (inactive) | inhibition of aggregation [2]: -7% (inactive) | nuclei count [2]: 98% | inhibition [3]: -61.6% (inactive) | nuclei count [3]: 123% | fluorescence slope [4]: -0.582 (inactive) | NADPH fluorescence slope [5]: -3.7e-05 (inactive) | slope [6]: 0.00578 (inactive) | inhibition [7]: 12.4% (inactive) | inhibition [8]: 34.4% (inactive)

CCCCN(CCCC)CCn1cnc2c([nH]c3ccc(OC)cc32)c1=O
cell count [1]: 569 | inhibition [1]: -7.1% (inactive) | inhibition of aggregation [2]: 0.2% (inactive) | nuclei count [2]: 85.8% | inhibition [3]: -65.8% (inactive) | nuclei count [3]: 105% | fluorescence slope [4]: -0.536 (inactive) | NADPH fluorescence slope [5]: -1.1e-05 (inactive) | slope [6]: 0.00685 (inactive) | inhibition [7]: 4.54% (inactive) | inhibition [8]: 30.7% (inactive)

CCn1c(=O)c2cc(S(=O)(=O)NCc3ccccc3)ccc2n(CC)c1=O
cell count [1]: 404 | inhibition [1]: -2.3% (inactive) | inhibition of aggregation [2]: -3.8% (inactive) | nuclei count [2]: 104% | inhibition [3]: 0.2% (inactive) | nuclei count [3]: 126% | fluorescence slope [4]: -0.573 (inactive) | NADPH fluorescence slope [5]: 1.7e-05 (inactive) | slope [6]: 0.00625 (inactive) | inhibition [7]: 11.6% (inactive) | inhibition [8]: 3.23% (inactive)

Nc1nc(NCc2ccco2)nn1-c1ccccc1
cell count [1]: 335 | inhibition [1]: -14.2% (inactive) | inhibition of aggregation [2]: -22.2% (inactive) | nuclei count [2]: 112% | inhibition [3]: 5.3% (inactive) | nuclei count [3]: 93.7% | fluorescence slope [4]: -0.402 (inactive) | NADPH fluorescence slope [5]: -8.1e-05 (inactive) | slope [6]: 0.00567 (inactive) | inhibition [7]: 7.08% (inactive) | inhibition [8]: -10.7% (inactive)

COc1ccc(C)cc1NCc1cccc(OC)c1OC
cell count [1]: 335 | inhibition [1]: -7% (inactive) | inhibition of aggregation [2]: 7% (inactive) | nuclei count [2]: 111% | inhibition [3]: -41.1% (inactive) | nuclei count [3]: 110% | fluorescence slope [4]: -0.496 (inactive) | NADPH fluorescence slope [5]: -2.7e-05 (inactive) | slope [6]: 0.00476 (inactive) | inhibition [7]: -7.74% (inactive) | inhibition [8]: 24.1% (inactive)

CC(=O)Nc1ccc(N=Cc2ccc[nH]2)cc1
cell count [1]: 362 | inhibition [1]: 3.4% (inactive) | inhibition of aggregation [2]: -8.9% (inactive) | nuclei count [2]: 108% | inhibition [3]: 9.1% (inactive) | nuclei count [3]: 99.4% | fluorescence slope [4]: -0.264 (inactive) | NADPH fluorescence slope [5]: -1.6e-05 (inactive) | slope [6]: 0.00576 (inactive) | inhibition [7]: 9.12% (inactive) | inhibition [8]: -21% (inactive)

Cc1ccc(/C=c2\sc3nc(-c4ccccc4Br)nn3c2=O)o1
cell count [1]: 277 | inhibition [1]: -5% (inactive) | inhibition of aggregation [2]: 39.3% (active) | nuclei count [2]: 92.3% | inhibition [3]: -9.5% (inactive) | nuclei count [3]: 94.1% | fluorescence slope [4]: -0.577 (inactive) | NADPH fluorescence slope [5]: -5.1e-05 (inactive) | slope [6]: 0.00296 (inactive) | inhibition [7]: 12.3% (inactive) | inhibition [8]: 18.9% (inactive)
